Sampled rows, rich in hits. Any-hit rate of the full collection: about 0.38%.
CBFb RUNX1 block: inhibitors of human CBF-beta and RUNX1 interaction. Q01196+Q13951. AlphaScreen CBFb-His/RUNX1-biotin binding, biochemical. Potency, µM (series often up to 59.8 µM), for the others: top-dose activity, negative = inhibition, most hits filed as inhibitors. 230,000 tested, under 10 active. AID 1477; also: % of control where 0% means no effect
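Bead-based AlphaScreen assay; binding partners His-tagged CBF-beta and biotinylated RUNX1 at 30 nM each. Compound exposure 15 min after a 20-min protein preincubation; bead step 90 min; all steps at room temperature.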
TRb SRC2 PPI: inhibitors of human thyroid hormone receptor beta-SRC2 interaction; TRbeta-SRC2 peptide binding, fluorescence polarization; receptor liganded with 1 µM T3; Potency, µM (doses to about 106 µM), without a hit: at the highest dose activity change, negative = inhibition, actives largely listed as inhibitors; actives 0.065% (n = 280,000); P10828;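 also: potency is read from the fitted curve at half-maximal effect; plate controls were bound peptide for no effect and peptide without receptor for full effect; nearly all actives have a fitted effect of over 50% in size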
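Human TRb ligand-binding domain (0.6 uM) is mixed with 20 nM Texas Red SRC2 peptide and 1 uM T3; after compound addition and 5 hr at ambient temperature, polarization is measured and normalized to unbound and bound controls.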
TSHR antagonist: blocks TSH signaling through the human TSH receptor; P16473; TSHR-expressing cells, TSH-stimulated cAMP HTRF, 2 h; hits give low values; activity change, negative = inhibition, % at 11.5 µM; actives 0.2% (n = 330,000); AID 504810;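 active = activity change below a set negative limit, meaning inhibition stronger than a set level, cut at about -70% in these data; inconclusive = activity change between two set negative limits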; also: % is scaled to controls: 0 for no effect and ±100 for the full control effect
Target sequence (P16473 whole entry, looked up): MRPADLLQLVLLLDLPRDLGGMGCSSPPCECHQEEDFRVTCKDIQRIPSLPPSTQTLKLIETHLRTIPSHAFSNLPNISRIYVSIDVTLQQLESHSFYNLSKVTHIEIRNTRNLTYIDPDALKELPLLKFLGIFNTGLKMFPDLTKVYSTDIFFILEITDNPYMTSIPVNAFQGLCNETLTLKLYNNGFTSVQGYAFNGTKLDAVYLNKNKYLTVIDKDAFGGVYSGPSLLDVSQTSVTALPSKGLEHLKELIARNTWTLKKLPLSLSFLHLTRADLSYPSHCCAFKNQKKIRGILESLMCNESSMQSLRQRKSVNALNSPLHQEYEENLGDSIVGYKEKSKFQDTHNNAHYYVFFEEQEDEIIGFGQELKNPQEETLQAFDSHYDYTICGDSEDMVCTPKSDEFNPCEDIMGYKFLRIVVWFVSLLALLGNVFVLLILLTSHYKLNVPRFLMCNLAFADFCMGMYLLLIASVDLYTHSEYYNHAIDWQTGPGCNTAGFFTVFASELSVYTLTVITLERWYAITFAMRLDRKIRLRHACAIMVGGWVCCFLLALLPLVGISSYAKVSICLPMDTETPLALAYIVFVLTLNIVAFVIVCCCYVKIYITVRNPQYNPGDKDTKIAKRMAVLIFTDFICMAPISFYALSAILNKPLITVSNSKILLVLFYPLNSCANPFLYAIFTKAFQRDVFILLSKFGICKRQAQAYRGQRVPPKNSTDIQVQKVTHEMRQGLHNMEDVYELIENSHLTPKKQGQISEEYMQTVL
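TSHR-expressing cells were treated with compounds, then stimulated with TSH at EC80 (4nM final) for 2 hours at 37 deg C. Cellular cAMP was measured by HTRF competition between lysate cAMP and cAMP-d2 for a cryptate-labelled anti-cAMP antibody.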
Eya2 phos inh: blocks the phosphatase activity of human Eya2. AID 488837. O00167. Potency, µM (doses to about 76.9 µM), for the others: top-dose activity, negative = inhibition, usual class: inhibitors. actives 0.006% (n = 330,000). recombinant Eya2, OMFP fluorescence dephosphorylation (OMFP is methylfluorescein phosphate); also: potency is read from the fitted curve at half-maximal effect; % is scaled to controls: 0 for no effect and ±100 for the full control effect
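Eya2 protein (added as 0.2 uM solution) was preincubated with compound for 10 min at ambient temperature in 50 mM HEPES pH 7.5, 50 mM NaCl, 5 uM MgCl2, 0.05% BSA, 1 mM DTT. OMFP (added at 50 uM) then reacted 10 min; fluorescence read at 485/525 nm.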
TR SRC2 fluor cs: Texas Red fluorescence interference in TRb-SRC2 counter-screen | Potency, µM (series often up to 106 µM), for inactives: at the highest dose fluorescence change, negative = quenching | TRb/SRC2 Texas Red total fluorescence interference | AID 1479 | actives 0.29% (n = 280,000); active = well fitted curve in either direction with a large enough effect; inconclusive = small, poorly fitted or top-dose-only effect; also: potency is read from the fitted curve at half-maximal effect; % is scaled to controls: 0 for no effect and ±100 for the full control effect
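Human TRb ligand-binding domain at 0.6 uM with 20 nM Texas Red SRC2 peptide in Tris buffer containing 1 uM T3 and 5% DMSO, incubated with compound 5 h at ambient temperature. Total fluorescence (555/632 nm) calculated as parallel + 2 × perpendicular.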
USP2a block: blocks human ubiquitin-specific protease USP2a. O75604. USP2 core, Ub-CHOP2 coupled fluorogenic reporter, 485/531. Potency, µM (titrated, usually from 38.3 µM), for inactives: top-dose activity change, negative = inhibition, usual class: inhibitors. actives 0.01% (n = 330,000). AID 463254;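 also: potency is read from the fitted curve at half-maximal effect; plate controls were DMSO wells for no effect and full inhibition by NEM control for full effect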
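Deubiquitinase activity read as fluorescence (485/531 nm) after Ub-CHOP2 cleavage activates the enterokinase reporter on its substrate; USP2 core 10nM, Ub-CHOP2 and substrate 25nM each, 30min compound preincubation then 60min RT; data normalized to NEM, curves fitted.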
* = called active by the depositor; ? = inconclusive; · = not tested or not shown; [ ] = dose if it differs, or a comment. Unless noted, calls follow the shape of the dose curve; as a rule, active = well fitted curve in the direction sought with a large enough effect; inconclusive = small, poorly fitted or top-dose-only effect, or another doubt; inactive = no such curve, though single readings can be large; an effect the other way counts as inactive or inconclusive.

SMILES	CBFb RUNX1 block	TRb SRC2 PPI	TSHR antagonist	Eya2 phos inh	TR SRC2 fluor cs	USP2a block
Nc1nc2nc[nH]c2c(=O)[nH]1	·	·	-71*	-24%	·	0%
CCCS(=O)(=O)N1CC(=O)N(c2ccc(Cl)cc2)C(C)(C(=O)NC2CCCC2)C1 (stereo not given)	·	-3%	·	·	3%	·
Cc1csc(NC(=O)c2cc(-c3ccco3)nc3ccccc23)n1	-7%	-21%[53 µM]	20	0%	7.1µM*[quencher]	-22%
CCN(CC)c1ccc(/C=c2\sc3nc4ccccc4n3c2=O)c(O)c1	?	-19%	-4	25%	50µM*[fluorescent]	?
Cc1cc(N=NC(=O)c2ccccc2O)c2ccccc2c1O	-7%	-5%	-72*	3%	-9%	0%
O=c1[nH]c(C2CCN(S(=O)(=O)c3cccc(Cl)c3)CC2)nc2c1nnn2Cc1ccccc1	·	·	-103*	-1%	·	-12%
O=C(NC1C2CC3CC(C2)CC1C3)c1ccc2c(c1)OCO2 (stereo not given)	·	·	-126*	2%	·	1%
COc1ccc(NS(=O)(=O)c2cccc(NC(=O)C3=NN(c4ccccc4)C(=O)CC3)c2)cc1	·	·	-112*	-12%	·	2%
NC(=S)c1ccc[n+]([C@@H]2O[C@@H](COP(=O)([O-])OP(=O)(O)OC[C@H]3O[C@@H](n4cnc5c(N)ncnc54)[C@H](OP(=O)(O)O)[C@@H]3O)C(O)C2O)c1 (stereo not given in full)	·	·	-12	4%	·	·
COc1ccc(CCn2c(O)cc3nn(-c4nc5ccccc5s4)c(=O)c-3c2C)cc1	·	?	-12	-19%	22µM*[quencher]	?
CC(C=CC1=C(C)CCCC1(C)C)=CC=CC(C)=CC(=O)Nc1ccc(O)cc1	·	-3%[201 µM]	·	·	-2%[201 µM]	·
CC(C)(C)c1cc2nc3c(c(=O)n2[nH]1)CN(Cc1ccccc1)C3=O	-3%	-9%	-79*	0%	-2%	1%
COc1ccccc1CNc1ccc(-c2nc(C)no2)cc1[N+](=O)[O-]	·	3%	·	·	0%	·
CCN(CC)CCN1C(=O)c2cccc3cc(N)cc(c23)C1=O	-5%	1%	-76*	-9%	-1%	16%
CCN(CC)C(=O)CSc1nc(-c2ccccc2)cc(-c2ccc(OC)cc2)c1C#N	·	-3%	·	·	4%	·
CCCn1c2ccccc2c2cnn(CC(=O)Nc3cc(OC)c(OC)c(OC)c3)c(=O)c21	·	-8%	·	·	18µM*[quencher]	·
CCOc1ccc(OC(=O)c2sc3ncn(Cc4cccc(F)c4)c(=O)c3c2C)cc1	·	-1%	·	·	1%	·
Cc1ccc(NC(=O)CSc2ncc(S(=O)(=O)c3ccccc3)c(=O)[nH]2)cc1C	-2%	-22%[53 µM]	11	6%	0.0003µM*[quencher]	2%
CC(C)OCCCn1c(=O)c2ccccc2n2c(CCC(=O)NC3CCN(Cc4ccccc4)CC3)nnc12	·	·	-125*	-3%	·	-3%
O=C(N/N=C/c1ccc(OCc2ccccc2)cc1)c1ccncc1	18%	-5%	4	-23%	-2%	2%
CCOc1ccccc1NC(=O)Cc1coc2c(C)c(C)ccc12	·	-12%[53 µM]	·	·	35µM*[quencher]	·
Cl[Si](Cl)(Cl)c1ccccc1	·	-3%[201 µM]	·	·	-7%[201 µM]	·
CCCCC(=O)OCC(=O)[C@]1(O)Cc2c(O)c3c(c(O)c2[C@H](OC2CC(NC(=O)C(F)(F)F)C(O)C(C)O2)C1)C(=O)c1c(OC)cccc1C3=O (stereo not given in full)	·	2%	·	·	?	·
CCCCN(CCCC)c1ncnc2nc[nH]c12	-5%	-2%	-27	-3%	0%	0%
O=C(Cn1c(-c2cccs2)cc2ccccc21)NCCCN1CCN(c2ccc(F)cc2)CC1	·	?	·	·	63µM*[quencher]	·
CC(=O)c1cc(-c2ccc(F)cc2)n(CC(=O)NCc2ccc(C)cc2)c1C	·	-4%	·	·	-1%	·
COc1cc(O)c2c(c1)oc(=O)c1c3cc(O)c(O)cc3oc21	?	?	·	·	35µM*[quencher]	·
